In PubChem BioAssay (NCI):
The panel holds about 83,000 compounds, 20% with a hit somewhere; the sample as a whole holds those more often.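 Plates (96-well) were seeded with cells, treated with compound at one concentration, and incubated for 48 hours before percent growth was determined.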 Unmarked numbers belong to inactive results. How the source made its calls: active means growth percent below 10; inactive means the rest.

Tested on: HL-60(TB) leukemia
Test: NCI-60 one-dose screen, 48 h (100 = growth as untreated, 0 = no growth, -100 = all killed)
Conditions: 10 µM unless noted

Question: With `O=c1oc2c(cnc3ccccc32)cc1-c1cccs1` as the molecule, how does the growth read?
Answer: Its growth is 98.2%.

Question: With `N#CCc1csc(Cc2ccccc2)n1` as the molecule, how does the growth read?
Answer: Its growth is 95.7%.

Question: `Cc1ccc([C@H]2c3[nH]c4ccccc4c3C[C@H]3C(=O)N(CCCCCCC(=O)NO)CC(=O)N23)cc1` was tested. Which growth did it give?
Answer: Its growth is 18.6%.
